# Laboratory results from ChEMBL document CHEMBL3988442, “University of Dundee, Small-Polar-MMV Screening Library” (2021).
# Entries with a potency or affinity are not part of this list.
# Target: Protein translocase subunit SecA (Escherichia coli (strain K12)) (UniProt P10408)
# Assay: Assay to Identify E. coli SecA ATPase Inhibitors
# Format: functional
# Design: scale not given: direction of the effect not stated beside the values
# Conditions: 30 µM
# Protein translocase subunit SecA (Escherichia coli (strain K12)), sequence (P10408 whole entry): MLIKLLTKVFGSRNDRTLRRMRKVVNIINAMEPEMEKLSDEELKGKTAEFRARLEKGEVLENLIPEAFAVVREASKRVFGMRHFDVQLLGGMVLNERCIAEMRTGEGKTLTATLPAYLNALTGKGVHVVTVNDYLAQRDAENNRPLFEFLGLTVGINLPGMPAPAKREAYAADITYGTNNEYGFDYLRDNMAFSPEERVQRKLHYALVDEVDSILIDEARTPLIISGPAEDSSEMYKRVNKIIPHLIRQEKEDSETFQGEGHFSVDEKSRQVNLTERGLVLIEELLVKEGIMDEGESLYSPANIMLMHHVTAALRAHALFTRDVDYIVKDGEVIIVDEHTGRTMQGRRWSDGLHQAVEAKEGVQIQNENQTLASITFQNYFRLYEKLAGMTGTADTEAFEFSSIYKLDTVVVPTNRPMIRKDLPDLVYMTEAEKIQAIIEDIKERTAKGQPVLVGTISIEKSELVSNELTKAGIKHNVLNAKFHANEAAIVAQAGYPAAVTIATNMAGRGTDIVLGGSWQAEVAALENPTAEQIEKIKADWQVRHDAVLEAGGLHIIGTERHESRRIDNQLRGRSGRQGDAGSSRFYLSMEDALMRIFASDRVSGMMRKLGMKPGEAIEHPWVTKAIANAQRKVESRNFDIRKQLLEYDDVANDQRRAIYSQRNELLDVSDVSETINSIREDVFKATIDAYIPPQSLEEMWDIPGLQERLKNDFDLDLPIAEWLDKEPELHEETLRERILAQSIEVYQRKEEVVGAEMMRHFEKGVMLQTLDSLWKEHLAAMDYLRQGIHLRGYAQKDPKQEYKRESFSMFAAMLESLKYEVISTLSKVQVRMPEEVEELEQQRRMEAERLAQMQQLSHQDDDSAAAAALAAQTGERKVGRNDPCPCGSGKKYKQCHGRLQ
row,SMILES,Percent Effect
1,O=C(CSc1ccc(F)c(F)c1)NS(=O)(=O)c1ccc2c(c1)OCCO2,-1.98%
2,CC1COCCN1C(=O)c1cccc(OCc2cscn2)c1 (stereo not drawn),-2.94%
3,Cc1[nH]ccc1C(=O)N1CCCC(c2nccn2Cc2cscn2)C1 (stereo not drawn),-7.46%
4,O=C(c1ccc(C(F)(F)F)nc1)N1CCCC(n2cncn2)C1 (stereo not drawn),1.26%
5,Cc1ccc2oc(C(=O)N3CCC(C(=O)N4CCCC4)CC3)cc2n1,-3.66%
6,Cc1ccc(N2CCCN(C(=O)c3c(C)oc(C)c3C)CC2)nn1,-6.08%
7,CN(c1ccncn1)C1CC2(CCN(C(=O)c3ccsc3)C2)C1 (stereo not drawn),-2.12%
8,CCc1nc(C2CCCN2C(=O)c2ncoc2CC)no1 (stereo not drawn),-4.57%
9,CCc1c(C)nn(CCNC(=O)C2CCCN(C(=O)N(C)C)C2)c1C (stereo not drawn),-6.94%
10,CCn1ncnc1C1CC(=O)NCc2nc3ccccn3c21 (stereo not drawn),-7.68%
11,Cc1nc(CN2CCCC(CCc3ccc(F)cc3F)C2)c[nH]1 (stereo not drawn),-4.78%
12,COc1ccc(C2CC(=O)Nc3c2nc2n3CCCC2)cc1OC (stereo not drawn),-2.41%
13,O=C(c1cc(Cl)c2c(c1)OCO2)N1CCCC(n2ccnc2)C1 (stereo not drawn),-2.43%
14,Cc1ccccc1N1CC2(CCN(S(=O)(=O)C3CC3)C2)CC1=O (stereo not drawn),0.787%
15,CCc1nc(CN2CCCN(C(=O)COCC3CC3)CC2)cs1,-1.44%
16,O=C1CN(Cc2ccc(-c3ccccc3C(=O)O)cc2)CCN1,1.19%
17,Cc1cn2c(n1)CCC(NC(=O)c1cc(Br)cn1C)C2 (stereo not drawn),-8.37%
18,COCc1ncc(CN2CCC(Oc3ccccc3OC)CC2)cn1,-4.09%
19,Cn1cc(N2CC3(COCCN(Cc4ccsc4)C3)OCC2=O)cn1 (stereo not drawn),-9.04%
20,CC(C)c1nn(C)c(N2CCOCC2)c1CNCC(=O)N(C)C,-2.05%

row,SMILES,Percent Effect
1,CCc1ccsc1C(=O)N1CCN(CC(O)CC)CC1 (stereo not drawn),-2.73%
2,COCCC(=O)N1CCC2(CC1)CC(c1ccccc1)CN(C)C2 (stereo not drawn),-6.06%
3,COc1ccc(CNCc2ccc(N3CCCCC3)nc2)cc1OC,0.873%
4,Cc1cc(C)n(CC2CCCN2CCc2ccncc2)n1 (stereo not drawn),-5.42%
5,COCCc1noc(CN2CCCC2Cn2cc(C)cn2)n1 (stereo not drawn),-1.35%
6,CC(NC(=O)N(C)CCCOc1ccc(F)cc1)c1nncn1C (stereo not drawn),-2.67%
7,CC(Nc1cccc(CN2CCOC2=O)c1)C(=O)Nc1ccccc1F (stereo not drawn),-0.263%
8,COc1cccc2c1OCC(C(=O)NC1CCN(S(C)(=O)=O)CC1)C2 (stereo not drawn),-2.9%
9,CC(=O)N1CCCC1c1cc(N2CCN(C3CCCC3)CC2)cc(C)n1 (stereo not drawn),-0.907%
10,Cn1cnc2c1CCN(Cc1ccc(C(=O)N3CCCC3)cc1)C2,-2.26%
11,c1csc(CN2CCOCC3(CCN(C4CCOCC4)C3)C2)n1 (stereo not drawn),-5.6%
12,CCN(CC1CCOC1)C(=O)Nc1ccc(-n2cncn2)nc1 (stereo not drawn),-3.32%
13,Cn1cc(NC(=O)N2CCC(NS(C)(=O)=O)CC2)ccc1=O,1.1%
14,O=C(NCCNC(=O)c1scnc1Cl)c1ccccc1,-3.41%
15,Cc1cc(C(=O)O)cc(S(=O)(=O)Nc2ccc3c(c2)OCO3)c1C,-0.174%
16,Cc1ccc(-c2cc(CN3CCCC(Cn4cncn4)C3)on2)cc1 (stereo not drawn),-6.67%
17,CNc1cncc(C2CCCN2C(=O)c2ccc3oc(C)cc3c2)n1 (stereo not drawn),-2.25%
18,Cc1cc(NC(=O)CN2CCCC2c2noc(C(C)C)n2)n(C)n1 (stereo not drawn),0.91%
19,COCCC(=O)N1CCCC2(CCC(=O)N2CCOC)CC1 (stereo not drawn),-2.63%

# Target: T1, Ubiquitin-activating enzyme e1, putative (Leishmania donovani (strain BPK282A1)) (UniProt E9BSI1)
# T1 sequence (whole entry): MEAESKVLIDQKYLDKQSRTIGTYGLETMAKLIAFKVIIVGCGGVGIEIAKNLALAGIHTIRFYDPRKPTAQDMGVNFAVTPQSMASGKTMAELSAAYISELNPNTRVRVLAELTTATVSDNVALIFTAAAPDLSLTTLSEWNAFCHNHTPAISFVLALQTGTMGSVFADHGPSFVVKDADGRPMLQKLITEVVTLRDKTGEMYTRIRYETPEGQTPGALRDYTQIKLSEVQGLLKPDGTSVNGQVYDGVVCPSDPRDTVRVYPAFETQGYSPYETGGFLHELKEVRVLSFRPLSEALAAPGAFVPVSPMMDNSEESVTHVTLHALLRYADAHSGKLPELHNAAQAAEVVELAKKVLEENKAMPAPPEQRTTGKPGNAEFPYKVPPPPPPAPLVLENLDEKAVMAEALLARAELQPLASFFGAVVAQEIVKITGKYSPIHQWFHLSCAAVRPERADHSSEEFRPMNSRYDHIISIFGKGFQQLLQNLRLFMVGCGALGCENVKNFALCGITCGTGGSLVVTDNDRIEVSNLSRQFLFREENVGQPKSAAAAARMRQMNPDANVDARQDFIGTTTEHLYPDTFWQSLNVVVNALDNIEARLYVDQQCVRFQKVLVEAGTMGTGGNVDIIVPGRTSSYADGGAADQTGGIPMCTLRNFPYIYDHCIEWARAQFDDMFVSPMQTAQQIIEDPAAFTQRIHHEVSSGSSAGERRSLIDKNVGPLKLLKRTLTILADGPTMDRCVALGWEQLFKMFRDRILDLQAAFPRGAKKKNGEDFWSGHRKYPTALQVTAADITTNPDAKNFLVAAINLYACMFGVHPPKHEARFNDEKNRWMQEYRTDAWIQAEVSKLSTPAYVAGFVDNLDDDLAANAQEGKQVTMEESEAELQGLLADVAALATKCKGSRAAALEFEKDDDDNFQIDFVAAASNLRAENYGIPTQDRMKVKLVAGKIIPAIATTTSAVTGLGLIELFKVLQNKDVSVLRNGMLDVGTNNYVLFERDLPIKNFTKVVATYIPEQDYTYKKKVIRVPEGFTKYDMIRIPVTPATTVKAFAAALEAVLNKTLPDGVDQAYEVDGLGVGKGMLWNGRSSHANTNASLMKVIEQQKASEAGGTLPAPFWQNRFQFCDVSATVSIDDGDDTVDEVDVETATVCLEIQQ
# Assay: Leishmania donovani Ubiquitin Activating Enzyme (LdE1)
# Format: functional
# Design: scale not given: direction of the effect not stated beside the values
# Conditions: 30 µM
row,SMILES,Percent Effect
1,O=C(CSc1ccc(F)c(F)c1)NS(=O)(=O)c1ccc2c(c1)OCCO2,2.56%
2,CC1COCCN1C(=O)c1cccc(OCc2cscn2)c1 (stereo not drawn),10.3%
3,Cc1[nH]ccc1C(=O)N1CCCC(c2nccn2Cc2cscn2)C1 (stereo not drawn),-5.41%
4,O=C(c1ccc(C(F)(F)F)nc1)N1CCCC(n2cncn2)C1 (stereo not drawn),-5.13%
5,Cc1ccc2oc(C(=O)N3CCC(C(=O)N4CCCC4)CC3)cc2n1,7.69%
6,Cc1ccc(N2CCCN(C(=O)c3c(C)oc(C)c3C)CC2)nn1,18.7%
7,CN(c1ccncn1)C1CC2(CCN(C(=O)c3ccsc3)C2)C1 (stereo not drawn),22.7%
8,CCc1nc(C2CCCN2C(=O)c2ncoc2CC)no1 (stereo not drawn),7.69%
9,CCc1c(C)nn(CCNC(=O)C2CCCN(C(=O)N(C)C)C2)c1C (stereo not drawn),5.41%
10,CCn1ncnc1C1CC(=O)NCc2nc3ccccn3c21 (stereo not drawn),10.8%
11,Cc1nc(CN2CCCC(CCc3ccc(F)cc3F)C2)c[nH]1 (stereo not drawn),-2.7%
12,COc1ccc(C2CC(=O)Nc3c2nc2n3CCCC2)cc1OC (stereo not drawn),8.11%
13,O=C(c1cc(Cl)c2c(c1)OCO2)N1CCCC(n2ccnc2)C1 (stereo not drawn),5.33%
14,Cc1ccccc1N1CC2(CCN(S(=O)(=O)C3CC3)C2)CC1=O (stereo not drawn),16.9%
15,CCc1nc(CN2CCCN(C(=O)COCC3CC3)CC2)cs1,12.8%
16,O=C1CN(Cc2ccc(-c3ccccc3C(=O)O)cc2)CCN1,12%
17,Cc1cn2c(n1)CCC(NC(=O)c1cc(Br)cn1C)C2 (stereo not drawn),0%
18,COCc1ncc(CN2CCC(Oc3ccccc3OC)CC2)cn1,2.7%
19,Cn1cc(N2CC3(COCCN(Cc4ccsc4)C3)OCC2=O)cn1 (stereo not drawn),-1.3%
20,CC(C)c1nn(C)c(N2CCOCC2)c1CNCC(=O)N(C)C,12.8%

row,SMILES,Percent Effect
1,CCc1ccsc1C(=O)N1CCN(CC(O)CC)CC1 (stereo not drawn),7.79%
2,COCCC(=O)N1CCC2(CC1)CC(c1ccccc1)CN(C)C2 (stereo not drawn),5.41%
3,COc1ccc(CNCc2ccc(N3CCCCC3)nc2)cc1OC,15.4%
4,Cc1cc(C)n(CC2CCCN2CCc2ccncc2)n1 (stereo not drawn),7.69%
5,COCCc1noc(CN2CCCC2Cn2cc(C)cn2)n1 (stereo not drawn),8%
6,CC(NC(=O)N(C)CCCOc1ccc(F)cc1)c1nncn1C (stereo not drawn),8%
7,CC(Nc1cccc(CN2CCOC2=O)c1)C(=O)Nc1ccccc1F (stereo not drawn),7.69%
8,COc1cccc2c1OCC(C(=O)NC1CCN(S(C)(=O)=O)CC1)C2 (stereo not drawn),16.2%
9,CC(=O)N1CCCC1c1cc(N2CCN(C3CCCC3)CC2)cc(C)n1 (stereo not drawn),17.3%
10,Cn1cnc2c1CCN(Cc1ccc(C(=O)N3CCCC3)cc1)C2,15.4%
11,c1csc(CN2CCOCC3(CCN(C4CCOCC4)C3)C2)n1 (stereo not drawn),6.49%
12,CCN(CC1CCOC1)C(=O)Nc1ccc(-n2cncn2)nc1 (stereo not drawn),5.13%
13,Cn1cc(NC(=O)N2CCC(NS(C)(=O)=O)CC2)ccc1=O,48.7%
14,O=C(NCCNC(=O)c1scnc1Cl)c1ccccc1,16%
15,Cc1cc(C(=O)O)cc(S(=O)(=O)Nc2ccc3c(c2)OCO3)c1C,2.56%
16,Cc1ccc(-c2cc(CN3CCCC(Cn4cncn4)C3)on2)cc1 (stereo not drawn),7.79%
17,CNc1cncc(C2CCCN2C(=O)c2ccc3oc(C)cc3c2)n1 (stereo not drawn),12%
18,Cc1cc(NC(=O)CN2CCCC2c2noc(C(C)C)n2)n(C)n1 (stereo not drawn),-42.7%
19,COCCC(=O)N1CCCC2(CCC(=O)N2CCOC)CC1 (stereo not drawn),11.7%
